Laboratory results published in PubChem BioAssay AID2553 (Johns Hopkins Ion Channel Center, 2010).
Out of some 310,000 compounds screened, about 3,300 (1.1%) were called active.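 The calls were made as follows: active = B-score under library mean minus 3 SD, initial fluorescence not abnormally high, positive integrated signal ratio; inactive = the rest.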 Shown is part of a subset that was picked to be rich in actives.

Molecular target: Short transient receptor potential channel 6 (Mus musculus) (UniProt Q61143)
Experiment: mouse TRPC6 channel inhibitors, primary screen, cell-based, HEK293, membrane potential dye (AID 2553);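 as to B-score: B-score derived from integrated fluorescence ratio over the kinetic read; more negative B-score means stronger inhibition of depolarization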
Conditions: ACh-evoked depolarization, at 10 µM; stronger effect = lower value

Sequence of Short transient receptor potential channel 6 (Mus musculus) (Q61143 whole entry, looked up): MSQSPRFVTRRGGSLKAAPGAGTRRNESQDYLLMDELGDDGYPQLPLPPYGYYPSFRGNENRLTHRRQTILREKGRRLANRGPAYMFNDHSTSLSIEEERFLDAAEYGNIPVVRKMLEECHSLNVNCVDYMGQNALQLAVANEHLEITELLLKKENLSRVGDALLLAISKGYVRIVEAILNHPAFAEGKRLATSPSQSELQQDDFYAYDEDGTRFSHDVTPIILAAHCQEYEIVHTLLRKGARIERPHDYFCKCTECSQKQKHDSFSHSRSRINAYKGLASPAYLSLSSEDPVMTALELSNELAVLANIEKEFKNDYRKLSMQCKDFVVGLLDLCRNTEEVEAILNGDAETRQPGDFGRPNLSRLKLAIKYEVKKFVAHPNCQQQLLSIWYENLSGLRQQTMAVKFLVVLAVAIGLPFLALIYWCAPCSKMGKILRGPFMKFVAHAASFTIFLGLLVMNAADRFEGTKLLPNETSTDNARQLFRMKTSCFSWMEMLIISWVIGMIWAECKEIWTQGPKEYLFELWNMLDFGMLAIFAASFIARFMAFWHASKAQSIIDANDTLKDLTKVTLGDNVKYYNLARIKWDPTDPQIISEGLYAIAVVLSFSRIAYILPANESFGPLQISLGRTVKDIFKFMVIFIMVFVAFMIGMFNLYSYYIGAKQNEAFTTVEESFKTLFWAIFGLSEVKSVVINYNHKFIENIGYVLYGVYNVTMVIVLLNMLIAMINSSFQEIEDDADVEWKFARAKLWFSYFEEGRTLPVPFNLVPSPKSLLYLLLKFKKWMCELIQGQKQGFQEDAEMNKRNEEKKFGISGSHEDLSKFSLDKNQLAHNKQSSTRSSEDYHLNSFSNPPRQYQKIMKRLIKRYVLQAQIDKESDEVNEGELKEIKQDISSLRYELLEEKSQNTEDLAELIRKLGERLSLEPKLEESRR

B-score, inactive:
Cc1ccc(SCC(=O)NNC(=O)c2ccc(S(C)(=O)=O)cc2)cc1
COC(=O)c1ccc(CNC(=O)C2CCC(=O)N(Cc3ccccn3)C2)cc1 (configuration not stated)
Cc1c(CCOC(=O)c2cc([N+](=O)[O-])ccc2Cl)sc[n+]1CCCCS(=O)(=O)[O-]
Cc1nn(C)cc1C(=O)c1ccccc1
Cc1ccc(S(=O)(=O)N2CCN(C(=O)c3ccc(-n4cncn4)c([N+](=O)[O-])c3)CC2)cc1
CCn1cc(C(=O)OCC(=O)Nc2cccc(C)c2)c(=O)c2ccc(C)nc21
COc1ccc(CC(=O)N[C@@H](CCSC)c2nc3ccccc3[nH]2)cc1
COc1ccc(NC(=O)C2CCN(S(=O)(=O)c3ccc4[nH]c(=O)oc4c3)CC2)c(OC)c1
Cc1cc(C)c(S(=O)(=O)NCCCN2CCOCC2)cc1Br
N=c1c2c3c(sc2ncn1N)CCCCC3
COc1ccc(S(=O)(=O)NCCOc2ccccc2)cc1F
Cc1cccc(-c2nc(Nc3ccc(O)cc3)c3ccccc3n2)c1
COc1ccc2c(C)cc3nnnn3c2c1
COc1ccccc1OCC(O)CN1CCOCC1 (configuration not stated)
Cc1ccccc1Nc1scc(-c2ccc(Br)cc2)[n+]1-c1ccccc1C
CCc1ccccc1NC(=O)CN(c1ccc(OC)cc1OC)S(=O)(=O)c1ccccc1[N+](=O)[O-]
CCC(C)(C)c1ccc(OCC(=O)N(C)C)c(C(C)(C)CC)c1
O=C(CSc1nc2ccccc2[nH]1)N/N=C/C=C\c1ccccc1[N+](=O)[O-]
O=C(OCCN1C(=O)c2ccccc2C1=O)Oc1ccccc1
Cc1ccc(NC(=S)N(CCN2CCCCC2)Cc2ccco2)cc1C
O=C(COc1ccccc1)Nc1ccc(F)cc1
Cc1ccc2c(c1)N(CC(=O)N1CCC(O)CC1)C(=O)CO2
CC(=O)Nc1ccc(NS(=O)(=O)c2cc(C)sc2C)cc1
O=S(=O)(Nc1ccccc1Br)c1cccs1
O=C(NCCO)C(=O)NCC(c1ccc2c(c1)OCO2)N1CCN(c2ccc(F)cc2)CC1 (configuration not stated)
COc1nc(N=C(N)N)nc2c(C)cccc12
CCN(CC)CCCNC(=O)COc1ccc2oc3c(c2c1)CCCC3
O=C(CN1C(=O)S/C(=C\c2ccccc2Cl)C1=O)NC1C=CS(=O)(=O)C1 (configuration not stated)
CCOc1cccc(/C(O)=C2/C(=O)C(=O)N(CCOC)C2c2ccncc2)c1 (configuration not stated)
COCCOC(=O)c1sc(=S)n(CCOC)c1N
COC(=O)c1cccc(N(C(=O)c2ccco2)C(C(=O)NC2CCCC2)c2ccco2)c1 (configuration not stated)
CCOc1cc(-c2conc2N)cc(OCC)c1OCC
O=C(Nc1cccc(Cl)c1)c1cc([N+](=O)[O-])ccc1N1CCN(CCO)CC1
O=C(O)C1CCCCC1C(=O)N1CCN(S(=O)(=O)c2ccc(F)cc2)CC1 (configuration not stated)
COc1ccc(NC(=O)CSc2nc(SC)ns2)c(OC)c1
COc1ccc(NC(=O)CN2C(=O)C(c3ccccc3)=NC23CCCCCC3)cc1OC
COc1ccc(CNC(=O)CN2CCC(n3nnc4cc(F)ccc43)CC2)cc1
CCc1nc(NCCO)c(C#N)c2c1CCCC2
CC12C(=O)N(c3ccccc3)C(=O)C1C(c1ccccc1)N1CCCN12 (configuration not stated)
Cc1cc(OCc2ccc(C(=O)Nc3ccc(C(=O)O)cc3)o2)ccc1Cl
O=C(CN1CCN(C(=O)C2CCCO2)CC1)Nc1c(Cl)cccc1Cl (configuration not stated)
O=C(NCc1ccccc1)C1C(=O)N(Cc2ccccc2)C(=O)C1C1(O)CCCC1 (configuration not stated)

B-score, active:
OCCC1CN(Cc2ccc3nsnc3c2)CCN1C1CCCCC1 (configuration not stated) -5.65
CN1CCN(c2nc(Nc3ccc(O)cc3)nc3ccccc23)CC1 -11.6
CCc1ccc(-c2cc(C(=O)NN3CCN(C)CC3)c3ccccc3n2)cc1 -5.25
C=C(C)c1cccc(C(C)(C)NC(=O)NCCN(CC)CC)c1 -8.39
O=C1CC(c2ccccc2)=NN1c1ccc([N+](=O)[O-])cc1 -8.01
CC(NC(=S)Nc1ccc(OC(F)F)cc1)c1ccc(F)cc1 (configuration not stated) -5.09
COc1ccc(Cl)cc1NC(=O)CCS(=O)(=O)c1cc2c(cc1C)NC(=O)CO2 -5.71
COc1ccccc1C(CNC(=O)c1cccc(NS(=O)(=O)c2ccc(Br)cc2)c1)N(C)C (configuration not stated) -5.61
CCN(CC)c1ccc2cc(C(N)=O)/c(=N\NC(=O)c3ccncc3)oc2c1 -7.68
O=C(NCCc1c[nH]c2ccccc12)C1CCN(Cc2ccc(Br)cc2)CC1 -5.11
